# Laboratory results published in PubChem BioAssay (NCI).
# The panel holds about 83,000 compounds, 20% with a hit somewhere; the sample as a whole holds those more often.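 The endpoint reported here, percent growth, reads 100 for growth as untreated, 0 for no net growth and -100 for all cells dead.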 Active and inactive are the calls of the source. The calls were made as follows: active = growth percent below 10; inactive = the rest.
# Tested on: NCI-H23 lung
# Experiment: NCI-60 one-dose screen, 48 h (100 = growth as untreated, 0 = no growth, -100 = all killed)
# Conditions: 10 µM unless noted
row,Compound,growth
1,CC[C@H](C)[C@H](N)C(=O)O,111% (inactive)
2,COc1ccc2c(c1)sc1nc(-c3ccccc3)c(-c3cccc4ccccc34)n12,39.3% (inactive)
3,Cc1ccc(C)c(NC(=O)c2sc3c(=O)[nH]cnc3c2C)c1,93.4% (inactive)
4,Cc1ccncc1NC=O,101% (inactive)
5,COc1ccc(/C(C)=N/NC(=O)CSc2nc3ccccc3c(=O)n2CCc2ccc(S(N)(=O)=O)cc2)cc1,29.9% (inactive)
6,COC(=O)OC1C(O[C@H]2C[C@H]3[C@@H]4CC=C5C[C@@H](O)CC[C@]5(C)[C@H]4CC[C@]3(C)[C@H]2[C@H](C)C(=O)CCC(C)C)OCC(O)C1OC1OCC(O)C(O)C1OC(=O)c1ccc(OC)cc1 (stereo partly drawn),27.9% (inactive)
7,O=C1CCCN1C1CCN2CCCc3cccc1c32 (stereo not drawn),105% (inactive)
8,CC1OC(n2c3ccccc3c3c4c(c5c6ccccc6[nH]c5c32)C(=O)N(CCN[C@H]2CCC[C@@H]2N)C4=O)CC(O)C1O (stereo partly drawn),33.8% (inactive)
9,COc1ccc2[nH]cc(C3(c4c[nH]c5ccc(OC)cc45)C(=O)Nc4ccc(F)cc43)c2c1,97% (inactive)
10,c1cc2c(cc1-c1cnc3nonc3n1)OCO2,99.3% (inactive)
11,Nc1c(C(=O)Nc2cccc(Cl)c2)sc2nc3c(cc12)C(=O)CCC3,38% (inactive)
12,O=C(Nc1ccc(Br)cc1)c1ccc(Cl)c(Cl)c1,26.2% (inactive)
13,O=C(CSc1nc2c(n1Nc1ccccc1)-c1ccccc1SC2)Nc1nccs1,91.2% (inactive)
14,COc1ccc(-c2nc3c(c(-c4ccc(Cl)cc4)nn3-c3ccccc3)c(-c3ccc(O)cc3)c2C#N)cc1,52.8% (inactive)
15,c1csc(-c2cnc3nonc3n2)c1,72.8% (inactive)
16,CC1(C)CC(=O)c2cc3c(N)c(C(=O)Nc4ccc(Cl)cc4)sc3nc2C1,105% (inactive)
17,CN1C(=O)C(C(=O)/C=C/c2ccccc2C(=O)O)C(=O)N(C)C1=O,95.1% (inactive)
18,CC(NC(=O)c1ccccc1)C(=O)Nc1ccccc1 (stereo not drawn),105% (inactive)
19,CN1CCC2(CC1)N=C(SCC(=O)Nc1cnc3ccccc3c1)C(c1ccc(Br)cc1)=N2,63.5% (inactive)
20,CSc1nc(N)c2[nH]c(-c3cc4ccccc4[nH]c3=O)nc2n1,83.9% (inactive)

row,Compound,growth
1,C=CC(=O)N1CN(C(=O)C=C)CN(C(=O)C=C)C1,67.4% (inactive)
2,CC(C)(C)[Si](C)(C)OC1[C@@H](O[Si](C)(C)C(C)(C)C)[C@@H](CNC(=O)NC(=O)NC(=O)CCl)O[C@H]1n1cnc2c(NC(=O)Nc3ccccc3)ncnc21 (stereo partly drawn),-35.6% (active)
3,CCCCCCCC/C=C/CCCCCCCC1=NC(C)(C)CN1c1ccccc1,89.1% (inactive)
4,CCCCCCCCN(CCCCCCCC)C(=O)CCl,70.6% (inactive)
5,COc1cc(OC)c(Cl)cc1N,105% (inactive)
6,CNC(=O)c1c(NC(=O)c2ccc(C(C)C)cc2)sc2c1CCC(=O)C2,-1.47% (active)
7,COc1nccc2c(Sc3ccccc3)nc(N)nc12,98.8% (inactive)
8,Nc1c(C(=O)Nc2ccccc2)sc2nc3c(cc12)C(=O)CCC3,39.5% (inactive)
9,CCC(=O)NC1=C(Cl)C(=O)C(NC(=O)CC)=C(Cl)C1=O,94% (inactive)
10,CCCCCCCCCCCCC1CCC(=O)O1 (stereo not drawn),101% (inactive)
11,CCN1C(=O)N(CC)C2C1NC(=O)N2/N=C/C=C/c1ccccc1 (stereo not drawn),64.5% (inactive)
12,CN(C)CCCN1c2ccccc2CCc2ccccc21,129% (inactive)
13,CC(CN1CCN(CC(C)Nc2ccnc3cc(Cl)ccc23)CC1)Nc1ccnc2cc(Cl)ccc12 (stereo not drawn),62.3% (inactive)
14,S=C(S)Oc1cccc2cccnc12,106% (inactive)
15,CCn1c(Cc2ccccc2Nc2c(Cl)cccc2Cl)nnc1SCC(=O)Nc1cccc(OC)c1,85% (inactive)
16,CCc1onc(-c2ccc(OC)cc2)c1-c1ccccc1OCCN(CC)CC,85.4% (inactive)
17,COc1ccc(-c2cc(-c3ccc(OC)cc3)c3sc(=O)[nH]c3n2)cc1,98% (inactive)
18,COc1ccc2nc3ccccc3c(NCc3ccc(C)cc3)c2c1,28.3% (inactive)
19,CS(=O)(=O)c1ccc(C(=O)Nc2ccc(Cl)c(-c3ccccn3)c2)c(Cl)c1,27.3% (inactive)

# Tested on: NCI-H226 lung
# Experiment: as above
# Conditions: 10 µM unless noted
row,Compound,growth
1,CC[C@H](C)[C@H](N)C(=O)O,96.5% (inactive)
2,COc1ccc2c(c1)sc1nc(-c3ccccc3)c(-c3cccc4ccccc34)n12,68.2% (inactive)
3,Cc1ccc(C)c(NC(=O)c2sc3c(=O)[nH]cnc3c2C)c1,106% (inactive)
4,Cc1ccncc1NC=O,101% (inactive)
5,COc1ccc(/C(C)=N/NC(=O)CSc2nc3ccccc3c(=O)n2CCc2ccc(S(N)(=O)=O)cc2)cc1,49% (inactive)
6,COC(=O)OC1C(O[C@H]2C[C@H]3[C@@H]4CC=C5C[C@@H](O)CC[C@]5(C)[C@H]4CC[C@]3(C)[C@H]2[C@H](C)C(=O)CCC(C)C)OCC(O)C1OC1OCC(O)C(O)C1OC(=O)c1ccc(OC)cc1 (stereo partly drawn),-8.65% (active)
7,O=C1CCCN1C1CCN2CCCc3cccc1c32 (stereo not drawn),111% (inactive)
8,CC1OC(n2c3ccccc3c3c4c(c5c6ccccc6[nH]c5c32)C(=O)N(CCN[C@H]2CCC[C@@H]2N)C4=O)CC(O)C1O (stereo partly drawn),40.5% (inactive)
9,COc1ccc2[nH]cc(C3(c4c[nH]c5ccc(OC)cc45)C(=O)Nc4ccc(F)cc43)c2c1,70% (inactive)
10,c1cc2c(cc1-c1cnc3nonc3n1)OCO2,93.4% (inactive)
11,Nc1c(C(=O)Nc2cccc(Cl)c2)sc2nc3c(cc12)C(=O)CCC3,57.9% (inactive)
12,O=C(Nc1ccc(Br)cc1)c1ccc(Cl)c(Cl)c1,61.8% (inactive)
13,O=C(CSc1nc2c(n1Nc1ccccc1)-c1ccccc1SC2)Nc1nccs1,93.6% (inactive)
14,COc1ccc(-c2nc3c(c(-c4ccc(Cl)cc4)nn3-c3ccccc3)c(-c3ccc(O)cc3)c2C#N)cc1,70.6% (inactive)
15,c1csc(-c2cnc3nonc3n2)c1,88.1% (inactive)
16,CC1(C)CC(=O)c2cc3c(N)c(C(=O)Nc4ccc(Cl)cc4)sc3nc2C1,108% (inactive)
17,CN1C(=O)C(C(=O)/C=C/c2ccccc2C(=O)O)C(=O)N(C)C1=O,99.5% (inactive)
18,CC(NC(=O)c1ccccc1)C(=O)Nc1ccccc1 (stereo not drawn),104% (inactive)
19,CN1CCC2(CC1)N=C(SCC(=O)Nc1cnc3ccccc3c1)C(c1ccc(Br)cc1)=N2,57.6% (inactive)
20,CSc1nc(N)c2[nH]c(-c3cc4ccccc4[nH]c3=O)nc2n1,105% (inactive)

row,Compound,growth
1,C=CC(=O)N1CN(C(=O)C=C)CN(C(=O)C=C)C1,87% (inactive)
2,CC(C)(C)[Si](C)(C)OC1[C@@H](O[Si](C)(C)C(C)(C)C)[C@@H](CNC(=O)NC(=O)NC(=O)CCl)O[C@H]1n1cnc2c(NC(=O)Nc3ccccc3)ncnc21 (stereo partly drawn),88.2% (inactive)
3,CCCCCCCC/C=C/CCCCCCCC1=NC(C)(C)CN1c1ccccc1,99% (inactive)
4,CCCCCCCCN(CCCCCCCC)C(=O)CCl,96.8% (inactive)
5,COc1cc(OC)c(Cl)cc1N,108% (inactive)
6,CNC(=O)c1c(NC(=O)c2ccc(C(C)C)cc2)sc2c1CCC(=O)C2,-24.5% (active)
7,COc1nccc2c(Sc3ccccc3)nc(N)nc12,103% (inactive)
8,Nc1c(C(=O)Nc2ccccc2)sc2nc3c(cc12)C(=O)CCC3,68% (inactive)
9,CCC(=O)NC1=C(Cl)C(=O)C(NC(=O)CC)=C(Cl)C1=O,113% (inactive)
10,CCCCCCCCCCCCC1CCC(=O)O1 (stereo not drawn),100% (inactive)
11,CCN1C(=O)N(CC)C2C1NC(=O)N2/N=C/C=C/c1ccccc1 (stereo not drawn),74.9% (inactive)
12,CN(C)CCCN1c2ccccc2CCc2ccccc21,104% (inactive)
13,CC(CN1CCN(CC(C)Nc2ccnc3cc(Cl)ccc23)CC1)Nc1ccnc2cc(Cl)ccc12 (stereo not drawn),26.6% (inactive)
14,S=C(S)Oc1cccc2cccnc12,102% (inactive)
15,CCn1c(Cc2ccccc2Nc2c(Cl)cccc2Cl)nnc1SCC(=O)Nc1cccc(OC)c1,83.3% (inactive)
16,CCc1onc(-c2ccc(OC)cc2)c1-c1ccccc1OCCN(CC)CC,93.5% (inactive)
17,COc1ccc(-c2cc(-c3ccc(OC)cc3)c3sc(=O)[nH]c3n2)cc1,71% (inactive)
18,COc1ccc2nc3ccccc3c(NCc3ccc(C)cc3)c2c1,42.1% (inactive)
19,CS(=O)(=O)c1ccc(C(=O)Nc2ccc(Cl)c(-c3ccccn3)c2)c(Cl)c1,16.5% (inactive)
